From PubChem BioAssay

Assay: small-molecule binders of probe aLefty1, primary screen, biochemical, small-molecule microarray, 635/667 nm fluorescence (AID 1153);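 note: score merges spot fluorescence with signal-to-noise ratio from the scanned slide images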
Conditions: higher = more signal
`CCC(CC)C(O)C1C=CC2C(=O)NC(=O)C2N1Nc1ccc(Cl)cc1Cl` (centres undefined) gave a composite z-score of 0.348.
Work on `C=C(CCCC)/C(=C/C[C@@H](OC(=O)c1ccncc1)c1ccc(OCCO)cc1)c1cc(C(=O)OC)ccc1OC` yielded a composite z-score of -0.0984.
With `CO[C@H]1O[C@H](CO)[C@@H](OC(=O)Nc2cccc(F)c2)[C@H](OC(=O)Nc2ccccc2)[C@@H]1OC(=O)Nc1ccccc1` the composite z-score was 0.22.
Compound `C=C(COC)C(=O)CC[C@@H](OC(C)=O)c1ccc(CO)o1` has a composite z-score of 0.0371.
Compound `COC(=O)[C@H](Cc1ccccc1)N1CC2=C[C@@H](C3CC3)n3c(=O)n(C)c(=O)n3[C@H]2[C@@H]1[C@@H](O)Cc1ccccc1` has a composite z-score of 0.355.
For `C=C[C@H](CO[Si](CC)(CC)CC)N(Cc1ccc(OC(C)=O)c(OC)c1)S(=O)(=O)c1ccc(Br)cc1`, the composite z-score was 0.698.
For `C=CCOC(=O)[C@H]1[C@@H]2C(=O)O[C@@H](c3ccccc3)[C@@H](c3ccccc3)N2[C@@H](c2ccc(OCCOC(=O)[C@H]3C[C@H]4C(=O)N[C@@H](CCCCNC(C)=O)C(=O)N4[C@H]3c3ccc(O)cc3)cc2)[C@]12C(=O)Nc1ccc(I)cc12`, the composite z-score was 0.204.
`CC(C)C(O)C1C=CC2C(=O)NC(=O)C2N1Nc1ccc(Cl)cc1Cl` (centres undefined) gave a composite z-score of -0.114.
With `COc1ccc([Si](C)(C)[C@H]2[C@H](CCO)O[C@@]3(C(=O)N(Cc4ccc(N(C=O)c5ccccc5)cc4)c4ccccc43)[C@@H]2C)cc1` the composite z-score was 0.0406.
With `CC(C)C(O)C1C=CC2C(=O)N(c3ccccc3)C(=O)C2N1Nc1ccc([N+](=O)[O-])cc1` (centres undefined) the composite z-score was 0.0045.
`CC(C)C[C@@H]1NC(=O)[C@H](C(C)C)NC(=O)[C@@]23C(=O)N[C@@H](Cc4ccccc4)C2[C@H](C)[C@@]2(C)O[C@H]2C3/C=C/CC/C=C/CNC1=O` (some centres undefined) showed a composite z-score of 0.131.
`CC1(C)[C@@H]2CC(C(O)C3C=CC4C(=O)N(c5ccccc5)C(=O)C4N3Nc3ccc([N+](=O)[O-])cc3)=C[C@H]1C2` (some centres undefined) showed a composite z-score of 0.404.
With `COc1ccccc1CN1C(=O)c2ccccc2[C@@]2(Cc3ccccc3N(CC(C)C)C2=O)[C@@H]1c1ccc(CO)cc1` the composite z-score was -0.827.
For `CC1CC/C=C\[C@H]2OC34C=CCN(C(C)(C)C)C(=O)[C@H]3N(C(C)CO)C(=O)[C@@H]4C2C(=O)O1` (some centres undefined), the composite z-score was -0.0984.
With `O=C(NCCO)C1=C[C@H](Oc2ccccc2I)[C@@H](O)[C@H](N(Cc2ccco2)C(=O)Cc2ccccc2)C1` the composite z-score was 0.0752.
`CN(C)CCCC[C@@H]1NC(=O)[C@H]2C[C@@H](C(=O)NCCCCCCN)[C@@H](c3ccc(O)cc3)N2C1=O` showed a composite z-score of 1.5.
`COC(=O)C(CC#Cc1ccc2c(c1)[C@]1(C(=O)N2)[C@H](c2ccc(OCCO)cc2)N2[C@H](c3ccccc3)[C@H](c3ccccc3)OC(=O)[C@H]2[C@@H]1C(=O)N1CCc2cc(OC)c(OC)cc2C1)C(=O)OC` showed a composite z-score of 1.08.
`[N-]=[N+]=Nc1ccccc1[C@H]1OC(c2ccc(OCCCO)cc2)=N[C@@]1(CCS(=O)(=O)c1ccccc1)C(N)=O` showed a composite z-score of 0.138.
With `COC(=O)[C@@]1(Cc2ccc(F)cc2)[C@H]2c3cc(C(=O)N(C)C)n(Cc4ccccc4)c3C[C@H]2CN1C(=O)c1ccccc1` the composite z-score was 0.342.
For `COc1cc(COC(C)=O)ccc1OC(C)=O`, the composite z-score was 0.383.
`CN1C(=O)C2C=CC(C(O)C#Cc3ccccc3)N(N3CCCCC3)C2C1=O` (centres undefined) showed a composite z-score of 0.807.
With `NC(=O)NCC#Cc1ccc2c(c1)[C@]1(C(=O)N2)[C@H](C(N)=O)[C@H]2C(=O)O[C@H](c3ccccc3)[C@H](c3ccccc3)N2[C@@H]1c1ccc(O)cc1` the composite z-score was 1.73.
With `CO[C@H]1O[C@H](CO)[C@@H](OC(=O)Nc2ccc(Oc3ccccc3)cc2)[C@H](OC(=O)Nc2ccc3c(c2)OCO3)[C@H]1OC(=O)Nc1ccc2c(c1)OCO2` the composite z-score was 0.523.
Work on `CC(C)NC(=O)[C@@H]1c2ccccc2C(=O)N(C2Cc3ccccc3C2)[C@H]1c1ccc(CO)cc1` yielded a composite z-score of 0.11.
`CCCc1cc2c(n1Cc1cc(F)cc(F)c1)C(C)C1CN(C(=O)c3ccccc3)C(C)(C(=O)OC)C21` (centres undefined) gave a composite z-score of 0.269.
In the case of `[N-]=[N+]=Nc1ccccc1[C@@H]1OC(c2ccc(OCCCO)cc2)=N[C@]1(CCS(=O)(=O)c1ccccc1)C(N)=O`, the composite z-score is reported as 0.572.
In the case of `O=C1c2ccccc2[C@](Cc2ccccc2I)(C(=O)NCCN2CCOCC2)[C@H](c2ccc(CO)cc2)N1Cc1ccccc1Cl`, the composite z-score is reported as 0.559.
Compound `O=C(N1CCCCC1)[C@]1(Cc2ccccc2)N=C(c2ccc(OCCCO)cc2)O[C@@H]1c1ccccc1` has a composite z-score of 0.446.
For `CC(=O)NCCCC[C@@H]1NC(=O)[C@H]2C[C@@H](C(=O)NCCCCCCNC(=O)CS)[C@@H](c3ccc(O)cc3)N2C1=O`, the composite z-score was 0.132.
